Unmarked numbers belong to inactive results. Inconclusive results are not listed. A call without a number means that no potency is given here. The source made the active and inactive calls. Unless noted, calls follow the shape of the full dose curve.
molecular target: Thyrotropin-releasing hormone receptor (Homo sapiens) (UniProt P34981); assay: qHTS assay to identify small molecule agonists of the thyrotropin-releasing hormone receptor (TRHR) signaling pathway (AID 1346891); conditions: TRHR-HEK293 calcium fluorescence, agonist mode; series mostly up to 57.6 µM;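 also: HEK293 cells expressing TRHR with calcium dye readout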
Sequence (P34981 whole entry, looked up): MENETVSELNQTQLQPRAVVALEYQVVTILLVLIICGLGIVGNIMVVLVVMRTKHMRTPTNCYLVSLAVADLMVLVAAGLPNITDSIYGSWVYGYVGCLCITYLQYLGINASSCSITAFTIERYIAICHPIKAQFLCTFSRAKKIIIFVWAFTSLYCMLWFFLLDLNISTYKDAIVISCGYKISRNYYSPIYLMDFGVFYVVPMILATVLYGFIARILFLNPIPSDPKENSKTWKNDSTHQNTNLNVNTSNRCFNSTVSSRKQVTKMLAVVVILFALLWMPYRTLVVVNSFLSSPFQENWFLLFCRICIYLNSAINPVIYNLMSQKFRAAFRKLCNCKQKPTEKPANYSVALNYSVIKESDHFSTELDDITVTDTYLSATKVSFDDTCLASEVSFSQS
Summary of the method: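 Kinetic fluorescence (3 min, 1 s intervals) reported intracellular calcium after compound transfer onto TRHR-Hek293 cells pre-loaded with dye for 2 h at 37 °C.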

Q: Which outcome does the source give for `CCCCCCCCSCC` here?
A: The outcome was “inactive”.

Q: Which outcome does the source give for `CCCC/C=C\CCCCCCCCCC=O` here?
A: The outcome was “inactive”.

Q: For `CCCCCCCCC1CCC(=O)O1` (centres undefined), which outcome is on record?
A: The outcome was “inactive”.

Q: For `Cc1cc(NC(=O)C2=C(O)c3ccccc3S(=O)(=O)N2C)no1`, which outcome is on record?
A: Its outcome is “inactive”.

Q: With `N#Cc1ccc(C(=O)O)cc1` as the compound, how does the outcome read?
A: The outcome was “inactive”.

Q: With `CCNC(=O)C1CC(C)CCC1C(C)C` (centres undefined) as the compound, how does the outcome read?
A: The outcome was “inactive”.

Q: Which outcome does the source give for `C=CCCCCCCCCCCCC` here?
A: The outcome was “inactive”.

Q: For `CC(CO)c1ccccc1` (centres undefined), which outcome is on record?
A: The outcome was “inactive”.

Q: Which outcome does the source give for `Nc1nnc(-c2cccc(Cl)c2Cl)c(N)n1` here?
A: Its outcome is “inactive”.

Q: Which outcome does the source give for `Cc1cc(Cl)c(C)cc1Cl` here?
A: The outcome was “inactive”.

Q: For `COCCOC(=O)C1=C(C)NC(C)=C(C(=O)OC(C)C)C1c1cccc([N+](=O)[O-])c1` (centres undefined), which outcome is on record?
A: Its outcome is “inactive”.

Q: For `O=C(O)C(=O)Cc1ccccc1`, which outcome is on record?
A: The outcome was “inactive”.

Q: Which outcome does the source give for `CC(C)(C)c1n[nH]c(=S)n(N)c1=O` here?
A: Its outcome is “inactive”.

Q: Which outcome does the source give for `COC(=O)CCc1ccc(OCC(O)CNC(C)C)cc1` (centres undefined) here?
A: The outcome was “inactive”.

Q: Which outcome does the source give for `Nc1cccc(O)c1` here?
A: Its outcome is “inactive”.

Q: For `O=C(O)c1cc(Cl)cc([N+](=O)[O-])c1Cl`, which outcome is on record?
A: Its outcome is “inactive”.

Q: Which outcome does the source give for `C#CC(C)N(C)C(=O)Nc1ccc(Cl)cc1` (centres undefined) here?
A: The outcome was “inactive”.

Q: For `CCC(CC)CO`, which outcome is on record?
A: The outcome was “inactive”.

Q: Which outcome does the source give for `CC(C)NCC(O)COc1cccc2[nH]ccc12` (centres undefined) here?
A: The outcome was “inactive”.

Q: With `COc1cc2c(cc1OC)C(=O)CC2` as the compound, how does the outcome read?
A: Its outcome is “inactive”.

Q: With `CC1COc2ccccc2N1` (centres undefined) as the compound, how does the outcome read?
A: The outcome was “inactive”.

Q: Which outcome does the source give for `BrCCCCCBr` here?
A: Its outcome is “inactive”.

Q: Which outcome does the source give for `C[C@@H](Oc1ccc(CNC(=O)c2cccnc2Oc2ccc3c(c2)OCO3)c(F)c1)C(=O)O` here?
A: The outcome was “inactive”.

Q: Which activation does the source give for `COC(=O)C1CC(=O)C(C(=O)OC)CC1=O` (centres undefined) here?
A: The activation was 0.0574% [at 5.23 µM].

Q: With `CC(C)CC(=O)O` as the compound, how does the outcome read?
A: Its outcome is “inactive”.

Q: Which outcome does the source give for `NS(=O)(=O)c1cc2c(cc1Cl)CN(C1CCCCC1)C2=O` here?
A: Its outcome is “inactive”.

Q: Which outcome does the source give for `C=C(C)C1CCC(C)(O)CC1` (centres undefined) here?
A: Its outcome is “inactive”.

Q: For `O=C(O)Cc1ccc(Cl)cc1Cl`, which outcome is on record?
A: The outcome was “inactive”.

Q: Which outcome does the source give for `CCCCOC(=O)c1ccccc1` here?
A: The outcome was “inactive”.

Q: For `COc1ccc(Br)c(C)c1`, which outcome is on record?
A: The outcome was “inactive”.

Q: Which outcome does the source give for `Cc1[nH]cnc1-c1ccc(Cl)cc1` here?
A: The outcome was “inactive”.

Q: Which outcome does the source give for `NCCN1CCOCC1` here?
A: The outcome was “inactive”.

Q: With `CCC(C)NC(N)=O` (centres undefined) as the compound, how does the outcome read?
A: The outcome was “inactive”.

Q: Which outcome does the source give for `C=C(C)C(=O)OCCOP(=O)(O)OCCOC(=O)C(=C)C` here?
A: Its outcome is “inactive”.

Q: With `COC(=O)[C@@H]1[C@H]2C[C@H]3c4[nH]c5ccccc5c4CCN3C[C@@H]2CC[C@@H]1O` as the compound, how does the outcome read?
A: The outcome was “inactive”.

Q: For `C=C(C)C(=O)OCCN(CC)CC`, which outcome is on record?
A: The outcome was “inactive”.

Q: For `CCN(CC)CC(=O)Nc1c(C)cccc1C`, which outcome is on record?
A: Its outcome is “inactive”.

test system: not listed separately; assay: Human pregnane X receptor (PXR) small molecule agonists, qHTS cell viability counter screen (AID 1346977; active = well fitted cell-killing curve with a large enough effect in the repeat runs; also: nearly all actives have a fitted effect of over 50% in size); conditions: PXR-Luc HepG2 viability, CellTiter-Fluor, 24 h; series mostly up to 92.4 µM
Summary of the method: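 HepG2 cells stably carrying the PXR-Luc reporter are cultured with 5% charcoal-stripped FBS and treated with compounds for 24hr. CellTiter-Fluor is added at 23hr and fluorescence is read after 1hr.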

Q: With `CCCCCCCCSCC` as the compound, how does the Potency read?
A: Its Potency is “inactive”.

Q: For `CCCC/C=C\CCCCCCCCCC=O`, which Potency is on record?
A: The Potency was “inactive”.

Q: With `CCCCCCCCC1CCC(=O)O1` (centres undefined) as the compound, how does the Potency read?
A: Its Potency is “inactive”.

Q: Which Potency does the source give for `Cc1cc(NC(=O)C2=C(O)c3ccccc3S(=O)(=O)N2C)no1` here?
A: Its Potency is “inactive”.

Q: Which Potency does the source give for `N#Cc1ccc(C(=O)O)cc1` here?
A: Its Potency is “inactive”.

Q: For `CCNC(=O)C1CC(C)CCC1C(C)C` (centres undefined), which Potency is on record?
A: Its Potency is “inactive”.

Q: With `C=CCCCCCCCCCCCC` as the compound, how does the Potency read?
A: Its Potency is “inactive”.

Q: For `CC(CO)c1ccccc1` (centres undefined), which Potency is on record?
A: Its Potency is “inactive”.

Q: With `Nc1nnc(-c2cccc(Cl)c2Cl)c(N)n1` as the compound, how does the Potency read?
A: Its Potency is “inactive”.

Q: For `Cc1cc(Cl)c(C)cc1Cl`, which Potency is on record?
A: The Potency was “inactive”.

Q: For `COCCOC(=O)C1=C(C)NC(C)=C(C(=O)OC(C)C)C1c1cccc([N+](=O)[O-])c1` (centres undefined), which Potency is on record?
A: The Potency was “inactive”.

Q: With `O=C(O)C(=O)Cc1ccccc1` as the compound, how does the Potency read?
A: Its Potency is “inactive”.

Q: Which Potency does the source give for `CC(C)(C)c1n[nH]c(=S)n(N)c1=O` here?
A: Its Potency is “inactive”.

Q: Which Potency does the source give for `COC(=O)CCc1ccc(OCC(O)CNC(C)C)cc1` (centres undefined) here?
A: Its Potency is “inactive”.

Q: For `Nc1cccc(O)c1`, which Potency is on record?
A: Its Potency is “inactive”.

Q: Which Potency does the source give for `O=C(O)c1cc(Cl)cc([N+](=O)[O-])c1Cl` here?
A: The Potency was “inactive”.

Q: Which Potency does the source give for `C#CC(C)N(C)C(=O)Nc1ccc(Cl)cc1` (centres undefined) here?
A: The Potency was “inactive”.

Q: For `CCC(CC)CO`, which Potency is on record?
A: Its Potency is “inactive”.

Q: For `CC(C)NCC(O)COc1cccc2[nH]ccc12` (centres undefined), which Potency is on record?
A: The Potency was “inactive”.

Q: For `COc1cc2c(cc1OC)C(=O)CC2`, which Potency is on record?
A: The Potency was “inactive”.

Q: Which Potency does the source give for `CC1COc2ccccc2N1` (centres undefined) here?
A: Its Potency is “inactive”.

Q: For `BrCCCCCBr`, which Potency is on record?
A: Its Potency is “inactive”.

Q: Which Potency does the source give for `C[C@@H](Oc1ccc(CNC(=O)c2cccnc2Oc2ccc3c(c2)OCO3)c(F)c1)C(=O)O` here?
A: The Potency was “inactive”.

Q: For `COC(=O)C1CC(=O)C(C(=O)OC)CC1=O` (centres undefined), which activity change, negative = cytotoxicity is on record?
A: Its activity change, negative = cytotoxicity is 1.52% [at 8.39 µM].

Q: For `CC(C)CC(=O)O`, which Potency is on record?
A: The Potency was “inactive”.

Q: Which Potency does the source give for `NS(=O)(=O)c1cc2c(cc1Cl)CN(C1CCCCC1)C2=O` here?
A: The Potency was “inactive”.

Q: For `C=C(C)C1CCC(C)(O)CC1` (centres undefined), which Potency is on record?
A: Its Potency is “inactive”.

Q: For `O=C(O)Cc1ccc(Cl)cc1Cl`, which Potency is on record?
A: Its Potency is “inactive”.

Q: With `CCCCOC(=O)c1ccccc1` as the compound, how does the Potency read?
A: The Potency was “inactive”.

Q: Which Potency does the source give for `COc1ccc(Br)c(C)c1` here?
A: The Potency was “inactive”.

Q: With `Cc1[nH]cnc1-c1ccc(Cl)cc1` as the compound, how does the Potency read?
A: The Potency was “inactive”.

Q: With `NCCN1CCOCC1` as the compound, how does the Potency read?
A: The Potency was “inactive”.

Q: With `CCC(C)NC(N)=O` (centres undefined) as the compound, how does the Potency read?
A: Its Potency is “inactive”.

Q: With `C=C(C)C(=O)OCCOP(=O)(O)OCCOC(=O)C(=C)C` as the compound, how does the Potency read?
A: Its Potency is “inactive”.

Q: Which Potency does the source give for `COC(=O)[C@@H]1[C@H]2C[C@H]3c4[nH]c5ccccc5c4CCN3C[C@@H]2CC[C@@H]1O` here?
A: Its Potency is “inactive”.

Q: With `C=C(C)C(=O)OCCN(CC)CC` as the compound, how does the Potency read?
A: Its Potency is “inactive”.

Q: Which Potency does the source give for `CCN(CC)CC(=O)Nc1c(C)cccc1C` here?
A: Its Potency is “inactive”.

Source: PubChem BioAssay (Tox21)
